Source: PubChem (The Scripps Research Institute Molecular Screening Center)
M1 ag parental: counter-screen for M1 agonists: effect in parental CHO-K1 cells; Fluo-8 calcium fluorescence; scaled to maximal ATP response, vehicle zero; activation, % at 3 µM; AID 602248, 2012; hit rate 0.48% among 360,000; in the data active = activation above about 15%;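 also: untransfected CHO-K1 host cells lacking M1 receptor as counterscreen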
CHO-K1 Ca antag: counter-screen for M1 antagonists: effect in parental CHO-K1 cells | hit rate 0.6% among 360,000 | inhibition, % at 3 µM | ATP-induced calcium, Fluo-8 fluorescence;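 active = inhibition above a per-plate cutoff, the plate's mean sample inhibition plus 3 SD, cut at about 24% in these data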;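 also: 0% = DMSO plus EC80 ATP and 100% = DMSO alone without ATP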
CHO-K1 Ca PAM: nonselective calcium activators in parental CHO-K1 cells, primary screen, counter-screen for M1 PAM project, cell-based, Fluo-8 calcium fluorescence, full deck, 1536-well; ATP EC20; 0% at ATP EC20, 100% at ATP max; activation, % at 3 µM; hit rate 0.02% among 360,000;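 active = activation above the run cutoff, the mean activation of all test compounds plus 3 SD, cut at about 40% in these data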;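 also: peak over basal fluorescence ratio in a 140 s read after ATP addition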
CHRM1 antagonist: human M1 muscarinic receptor antagonists, primary screen, CHO-K1 cells, Fluo-8 calcium fluorescence, 1536-well; Muscarinic acetylcholine receptor M1 (Homo sapiens), P11229; CHO-K1 hM1, ACh EC80 antagonist; inhibition, % at 3 µM; hit rate 1.3% among 360,000; AID 588852, 2011;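 active = percent inhibition above its own plate's cutoff, namely the mean of that plate's compound wells plus 3 SD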;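 also: peak over basal fluorescence ratio during 140 s after agonist addition; 0% = ACh EC80 plus DMSO and 100% = DMSO alone without agonist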
Target sequence (P11229 whole entry, looked up): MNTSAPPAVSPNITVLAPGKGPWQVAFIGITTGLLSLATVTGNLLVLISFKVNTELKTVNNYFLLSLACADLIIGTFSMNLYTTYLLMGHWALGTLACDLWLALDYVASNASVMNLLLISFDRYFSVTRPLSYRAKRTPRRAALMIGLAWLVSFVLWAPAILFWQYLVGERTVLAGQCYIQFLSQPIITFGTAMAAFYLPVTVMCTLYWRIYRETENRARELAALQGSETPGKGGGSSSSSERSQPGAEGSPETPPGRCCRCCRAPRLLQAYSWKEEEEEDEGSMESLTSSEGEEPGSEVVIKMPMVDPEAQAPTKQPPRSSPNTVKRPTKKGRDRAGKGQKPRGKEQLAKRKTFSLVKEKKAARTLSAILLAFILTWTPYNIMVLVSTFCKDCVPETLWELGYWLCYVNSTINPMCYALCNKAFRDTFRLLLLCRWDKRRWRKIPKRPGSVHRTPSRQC
CHRM1 agonist: human M1 muscarinic receptor agonists, primary screen, Fluo-8 calcium fluorescence, CHO-K1 cells, HTS. Muscarinic acetylcholine receptor M1 (Homo sapiens), P11229. CHO-K1 hM1, agonist mode; 0% DMSO, 100% acetylcholine EC100. activation, % at 3 µM. hit rate 0.33% among 360,000;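 active = activation above the run's mean compound activation plus 3 SD, cut at about 16% in these data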;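 also: peak over basal fluorescence ratio within a 140 s kinetic read after compound addition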
CHRM1 PAM: human M1 muscarinic receptor positive allosteric modulators, primary screen, CHO-K1 cells, Fluo-8 calcium fluorescence, 1536-well; CHO-K1 hM1, ACh EC20; 0% = ACh EC20, 100% = maximal ACh; activation, % at 3 µM; hit rate 0.088% among 360,000; AID 588819, 2011; in the data active = activation above about 19%, passing the limit was not always enough
Active calls of the source: *; · = no result shown. Shown are actives, neighbours in structure and some others; about 2.3% of the full set was active somewhere.

SMILES	M1 ag parental	CHO-K1 Ca antag	CHO-K1 Ca PAM	CHRM1 antagonist	CHRM1 agonist	CHRM1 PAM
COC(=O)c1ccc(NC(=O)C[n+]2ccccc2)cc1	1	-5	9	13	-10	-13
CN(C)c1ccc(CNn2cnnc2SCC(=O)NC(C)(C)C)cc1	6	14	9	42*	-2	-14
Cc1nc(CN2CCN(Cc3nc(C(c4ccccc4)c4ccccc4)no3)CC2)cs1	0	3	6	65*	-13	-32
O=C(N/N=C/C=C/c1ccccc1[N+](=O)[O-])c1ccncc1	0	-3	1	-19	-2	7
O=C(CCc1ccccc1)NC(=S)Nc1ccc2c(c1)C(=O)OC2	16*	6	3	-4	-5	9
Cc1ccc(NC(=S)Nc2ccc(OC(F)F)c(Cl)c2)cc1F	12	6	0	24*	-3	-19
CC1=C(C(=O)OCCC(C)C)C(c2ccc3c(c2)OCO3)NC(=O)N1 (centres undefined)	1	0	1	9	-6	-5
COc1ccc(NC(=O)c2ccc3ccccc3c2OC)cc1	22*	-4	11	3	-3	0
CCC(=O)c1ccc(OCC(O)CN2CCN(C(c3ccccc3)c3ccccc3)CC2)cc1 (centres undefined)	1	-41	23	70*	-13	-34
O=C(c1cccc(N2CCCC2=O)c1)N1CCN(c2cccc(Cl)c2)CC1	10	-8	11	-13	1	1
COC(=O)CCCn1cc(CN2CC(N3CCN(CCN(C)C)CC3)CS2(=O)=O)nn1 (centres undefined)	1	-29	24	·	·	·
O=C(NCCCn1ccnc1)c1cc(-c2cccnc2)nc2ccc(Br)cc12	17*	-2	4	-1	-6	7
Cc1nn(CC(=O)NCc2ccc(C(=O)O)cc2)c(C)c1[N+](=O)[O-]	2	24*	-15	-3	-1	-8
c1ccc(CC2CCN(Cc3ccccn3)CC2)cc1	-1	-14	5	8	-7	-6
O=S(=O)(c1cccc2cccnc12)N1CCOCC1	0	-2	12	-4	-3	2
Cc1ccc(C)c(CNS(=O)(=O)c2c(C(=O)N3CCCC3)c(C)n(C)c2C)c1	0	-12	8	-13	3	19
COc1ccc(N2CCN(CC(=O)c3c[nH]c4ccccc34)CC2)cc1	0	24*	-22	-11	0	13
COc1ccc(NC(=O)c2cccnc2)c(OC)c1	0	27*	-13	15	-4	-8
O=S(=O)(c1cc(F)ccc1F)N1CCN(c2ncnc3ccccc23)CC1	18*	5	-3	31*	0	-13
CCCCn1cc(C(=O)c2cc(Br)ccc2O)cc(C#N)c1=O	8	24*	2	25	3	-10
O=C(Nc1nc2ccccc2s1)C1c2ccccc2Oc2ccccc21	0	9	-6	17	-7	-10
CCOc1ccccc1Nc1cc(C)c2cccc(C)c2n1	-1	6	-10	-4	-4	9
N#Cc1ccsc1NC(=O)CCc1ccccc1	1	-10	16	-6	-2	7
O=C(NNC(=O)c1ccc(S(=O)(=O)N2CCCCC2)cc1)c1ccc(F)cc1	2	-10	-6	-8	-1	2
CCN=C1SC(C(=O)Nc2ccc(Cl)c(Cl)c2)CC(=O)N1CC (centres undefined)	4	5	13	7	-1	-5
SMILES	M1 ag parental	CHO-K1 Ca antag	CHO-K1 Ca PAM	CHRM1 antagonist	CHRM1 agonist	CHRM1 PAM
C#Cc1ccc([C@H]2C=C(C(=O)NCc3ccccc3)O[C@@H](OCC)[C@@H]2CCCO)cc1	0	-18	16	63*	-14	-40
Cc1sc2ncnc(NCCCO)c2c1C	0	7	-8	14	0	-7
Cc1ccc(S(=O)(=O)NNC(=O)c2ccc(NC(=O)C3CC3)cc2)cc1	3	9	-14	-9	-2	6
Cn1c(=O)c2[nH]c(SCc3cccnc3)nc2n(C)c1=S	2	-6	17	-6	2	11
CN(Cc1ccccc1OCCO)CC1CCCN(CCc2ccc(Cl)cc2)C1 (centres undefined)	1	13	-8	51*	-9	-28
Cc1cc(C)c(NC(=O)CSc2nnc(CNC(=O)c3c(F)cccc3Cl)o2)c(C)c1	3	-12	21	-8	-4	3
CCOC(=O)N1CCC(NC(=O)c2cccc3c2C(=O)N(CCOC)C3)CC1	0	-1	-1	9	-4	-10
CC12CN3CC(C)(CN(C1)C3c1ccc3c(c1)OCO3)C2O (centres undefined)	5	100*	-28	-15	0	5
Cn1nc(C2CC2)cc1NC(=O)C1(C)CCN1C(=O)Cc1ccc(-c2ccccc2)cc1 (centres undefined)	6	10	-11	30*	0	-13
O=C(C1COc2ccccc2O1)N1CCN(c2ccc(C(F)(F)F)cn2)CC1 (centres undefined)	24*	5	12	-3	-2	4
CCN(CCO)C(=O)C(c1ccccc1)c1ccccc1	0	-5	13	-2	-3	10
O=C(NCC1CCN(Cc2ccc(Cl)cc2)CC1)C1CCCN(c2ncnc3c2nc2n3CCCCC2)C1 (centres undefined)	3	-4	10	103*	-14	-41
COc1ccc(OC)c(S(=O)(=O)N2CCC(C(=O)Nc3ccc(C)c(C)c3)CC2)c1	9	-5	-8	36*	5	-12
O=P(CCN1CCCCC1)(c1ccccc1)c1ccccc1	1	-1	11	71*	-6	-23
CN(CCCN1CCCCC1)C(=O)c1cc(COc2ccc(F)cc2F)on1	0	-5	5	38*	-7	-21
CCO[C@@H]1OC(C(=O)NCc2ccccc2)=C[C@H](c2ccc(Br)cc2)[C@H]1CCCO	0	3	-11	68*	-11	-34
CCC1C(=O)C[C@H]2CCN3C(=O)CCCC1C23 (some centres undefined)	0	-13	0	-7	-1	4
CCCCCCCn1c(=O)c(C(=O)OC)c(N)c2ccccc21	23*	4	-8	28	4	-15
COc1ccc(Cl)cc1NC(=O)CN1CCc2ccccc2C1	1	-6	7	-10	-4	-2
Cc1noc(C)c1S(=O)(=O)Nc1ccc(C(=O)N2CCN(c3cccc(Cl)c3)CC2)cc1	17*	1	-10	17	3	-16
